{"source": "PubChem BioAssay AID686979", "about": "(National Center for Advancing Translational Sciences (NCATS), 2013)", "note": "In all, about 420,000 compounds went through this assay and about 50,000 (12%) were called active. Another 26% or so got no clear call; they are omitted. This is one part of a sample in which actives are shown more often than they occur. Values without a mark were called inactive. Calls follow the shape of the dose curve; as a rule, active = well fitted inhibition curve with a large enough effect; inconclusive = small, poorly fitted or top-dose-only effect; inactive = flat fitted curve, though single readings scatter. % is scaled to controls: 0 for no effect and ±100 for the full control effect; potency is read from the fitted curve at half-maximal effect."}
{"experiment": "qHTS for Inhibitors of human tyrosyl-DNA phosphodiesterase 1 (TDP1): qHTS in cells in presence of CPT; also: nearly all actives have a fitted effect of over 55% in size", "settings": "chicken DT40 Tdp1-/-;hTDP1 cells + 20 nM CPT, ATP luminescence, 48 h; series mostly up to 46.2 µM; activity change, negative = growth inhibition: at the top concentration", "procedure,_shortened": "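Cell growth measured by CellTiter-Glo luminescence after a minimum 48 h, 37 C compound exposure with 20 nM CPT in Tdp1-knockout DT40 cells stably expressing hTDP1, seeded 400/well; qHTS titration format.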"}
{"smiles": "O=C(NC1CCCCC1)c1ccc(Cn2c(SCc3ccccc3)nc3cccnc32)cc1", "activity change, negative = growth inhibition": "-23.4%"}
{"smiles": "CC(NC(=O)c1cc(=O)[nH]c2ccccc12)c1ccc(F)cc1F", "note": "(stereo not given)", "activity change, negative = growth inhibition": "7.75%"}
{"smiles": "Cc1cccc(NC(=O)CCN2CC(C)CC(C)C2)c1", "note": "(stereo not given)", "activity change, negative = growth inhibition": "-19.3%"}
{"smiles": "COc1ccc(Cn2ccn(CC(=O)Nc3cc(C)ccc3C)c(=O)c2=O)cc1", "activity change, negative = growth inhibition": "15.1%"}
{"smiles": "Cc1ccc(NC(=O)[C@H](Cc2ccccc2)NC(=O)CC[C@H]2O[C@@H](n3ccc(=O)[nH]c3=O)[C@H](O)[C@@H]2O)cc1C", "activity change, negative = growth inhibition": "-6.82%"}
{"smiles": "CCOC(=O)c1nnn(CC(=O)NC(=O)Nc2ccccc2F)c1C(=O)OCC", "activity change, negative = growth inhibition": "-18.1%"}
{"smiles": "Cc1cccc(-n2c(Cc3cc(=O)[nH]c(=O)[nH]3)nnc2SCC(=O)Nc2cccc(C(F)(F)F)c2)c1", "activity change, negative = growth inhibition": "-2.7%"}
{"smiles": "CCc1ccc(-n2c(SCc3cc(=O)n4cc(Br)ccc4n3)nc3[nH]ncc3c2=O)cc1", "Potency": "23.1 µM (active)"}
{"smiles": "O=C(COC(=O)c1cccc(Cl)c1)Nc1ccc2[nH]c(=O)[nH]c2c1", "activity change, negative = growth inhibition": "-11.5%"}
{"smiles": "Cc1ccc(C(=O)N/N=C/c2cccc3ccccc23)cn1", "activity change, negative = growth inhibition": "14.6%"}
{"smiles": "CCN(c1ccccc1)S(=O)(=O)c1cccc(C(=O)NCc2ccccc2CN2CCOCC2)c1", "Potency": "20.6 µM (active)"}
{"smiles": "O=C(Nc1ccc(NC(=O)c2cccs2)cc1)c1ccc2ccccc2c1", "activity change, negative = growth inhibition": "-3.7%"}
{"smiles": "CSc1ccccc1NC(=O)CN(C)CC(=O)Nc1cccc(Br)c1", "activity change, negative = growth inhibition": "-15.4%"}
{"smiles": "CC(C)N1CCc2c(sc(NC(=O)Cc3ccccc3)c2C#N)C1", "activity change, negative = growth inhibition": "-3.65%"}
{"smiles": "CCOc1ccc(/C(O)=C2/C(=O)C(=O)N(Cc3cccnc3)C2c2ccc(N(C)C)cc2)c(C)c1", "note": "(stereo not given)", "activity change, negative = growth inhibition": "-2.62%"}
{"smiles": "CCCCn1c(N)c(N2CCOCC2)c(=O)n(CC(=O)NCCc2ccccc2)c1=O", "activity change, negative = growth inhibition": "16.5%"}
{"smiles": "Cc1ccc2nc(C)c3c(c2c1)N(c1ccccc1)CC3", "Potency": "11.6 µM (active)"}
{"smiles": "O=C(NC1CCCCC1)C1CCCN(S(=O)(=O)c2ccc(Br)s2)C1", "note": "(stereo not given)", "activity change, negative = growth inhibition": "-19%"}
{"smiles": "CC(C)=C(NC(=O)c1ccco1)C(=O)NCCc1nc2ccccc2[nH]1", "activity change, negative = growth inhibition": "14%"}
{"smiles": "CC(C)(C)C(=O)CSc1ccc(S(=O)(=O)N2CCCC2)cn1", "activity change, negative = growth inhibition": "-29.4%"}
{"smiles": "Cn1nc(-c2ccccc2)c(CSc2cccc(Cl)c2)c1Cl", "Potency": "16.4 µM (active)"}
{"smiles": "Cc1ccccc1SCC(=O)OCC(=O)N1CC(=O)Nc2ccccc21", "activity change, negative = growth inhibition": "5.39%"}
{"smiles": "COc1ccc(/C=N/NC(=O)c2ccccc2)cc1OS(=O)(=O)c1ccccc1", "activity change, negative = growth inhibition": "-71.7%"}
{"smiles": "Cc1ccc(C(=O)NNC(=O)c2ccncc2)cc1S(=O)(=O)N1CCCCC1", "activity change, negative = growth inhibition": "-14.8%"}
{"smiles": "CCn1c2ccccc2c2nnc(SCC(=O)O)nc21", "activity change, negative = growth inhibition": "-1.75%"}
{"smiles": "CCOc1cc(CNCCN(C)C)c(Cl)cc1OCC(=O)NCCc1ccccc1", "activity change, negative = growth inhibition": "-11.9%"}
{"smiles": "Cc1ccc(Cn2c(C)nc3c(c2=O)c2nc4ccccc4nc2n3Cc2ccco2)cc1", "Potency": "25.9 µM (active)"}
{"smiles": "CC1Cc2ccccc2N1S(=O)(=O)c1c(N)n(C)c(=O)n(C)c1=O", "note": "(stereo not given)", "activity change, negative = growth inhibition": "-1.47%"}
{"smiles": "OCCN1CCN(c2nnc(-c3ccccc3)c3ccccc23)CC1", "activity change, negative = growth inhibition": "-7.45%"}
{"smiles": "Cc1cc(=O)oc2cc(OC(C)C(=O)NCCc3ccc(S(N)(=O)=O)cc3)ccc12", "note": "(stereo not given)", "activity change, negative = growth inhibition": "-6.95%"}
{"smiles": "COc1ccc(C2/C(=C(/O)c3ccc4c(c3)CC(C)O4)C(=O)C(=O)N2Cc2ccncc2)cc1", "note": "(stereo not given)", "activity change, negative = growth inhibition": "29.7%"}
{"smiles": "O=C(NCc1cccs1)C(=O)NCC1OCCCN1S(=O)(=O)c1ccc(F)cc1", "note": "(stereo not given)", "activity change, negative = growth inhibition": "-20.4%"}
{"smiles": "CCN(CC)c1ccc2oc(=O)c(C)nc2c1", "Potency": "5.17 µM (active)"}
{"smiles": "O=C(NCc1ccccc1Cl)C1CCN(S(=O)(=O)c2cccc3nonc23)CC1", "Potency": "inactive"}
{"smiles": "Cc1[nH]c2ccccc2c1C(=O)CSCC(=O)O", "activity change, negative = growth inhibition": "-19.6%"}
{"smiles": "COc1ccc(CNC(=O)C2CCN(C(=O)c3ccccc3)CC2)cc1", "activity change, negative = growth inhibition": "-10.8%"}
{"smiles": "O=C(O)C(CCc1ccccn1)c1ccccc1", "note": "(stereo not given)", "activity change, negative = growth inhibition": "24.6%"}
{"smiles": "COc1cccc2sc(N(CCCN(C)C)C(=O)C(c3ccccc3)c3ccccc3)nc12", "Potency": "20.6 µM (active)"}
{"smiles": "C=CCc1ccccc1OCC(=O)N/N=C/c1ccccc1OCC", "activity change, negative = growth inhibition": "-13.5%"}
{"smiles": "Cc1cccc(NC(=O)c2cccc(C(F)(F)F)c2)c1", "activity change, negative = growth inhibition": "-9.45%"}
{"smiles": "N#CCC(=O)N/N=C/c1cn(Cc2ccc3ccccc3c2)c2ccccc12", "Potency": "5.8 µM (active)"}
{"smiles": "Cc1cccc(NC(=O)CSc2nnc(-c3ccco3)o2)c1", "activity change, negative = growth inhibition": "1.75%"}
{"smiles": "O=C(c1ccc(F)cc1)C1CCN(Cc2cn[nH]c2-c2ccccc2)CC1", "activity change, negative = growth inhibition": "-2.03%"}
{"smiles": "Cc1ccc(-c2csc(NC(=O)c3cnccn3)n2)cc1C", "activity change, negative = growth inhibition": "-0.532%"}
{"smiles": "COC(=O)[C@]12CCCCC=C1N(Cc1ccc3c(c1)OCO3)C(=O)[C@H](CC(=O)N1CCOCC1)C2", "activity change, negative = growth inhibition": "8.29%"}
{"smiles": "COc1ccc(S(=O)(=O)N(C)C[C@@H]2Oc3ccc(NS(=O)(=O)c4cn(C)cn4)cc3C(=O)N([C@@H](C)CO)C[C@@H]2C)cc1", "activity change, negative = growth inhibition": "-5.54%"}
{"smiles": "O=S(=O)(c1ccc(Br)c2ccccc12)N1CCOCC1", "activity change, negative = growth inhibition": "5.94%"}
{"smiles": "COc1ccccc1NC(=O)N1CCCC1C(=O)NCc1cccs1", "note": "(stereo not given)", "activity change, negative = growth inhibition": "5.59%"}
{"smiles": "O=C(CCN1C(=O)C2CCCCC2C1=O)Nc1ccc(OC(F)F)cc1", "note": "(stereo not given)", "activity change, negative = growth inhibition": "0.993%"}
{"smiles": "FC(F)(F)c1cccc(-c2cn[nH]c2C2CCCN(Cc3cccn3-c3ccccn3)C2)c1", "note": "(stereo not given)", "activity change, negative = growth inhibition": "-7.96% [at 9.04 µM]"}
{"smiles": "CCOC(=O)C1CCCN(C(=O)c2ccc(-n3ccc4ccccc43)s2)C1", "note": "(stereo not given)", "Potency": "18.4 µM (active)"}
{"smiles": "Cc1cccc(NC(=O)CSCC(=O)Nc2nnc(C3CC3)s2)c1", "activity change, negative = growth inhibition": "2.73%"}
{"smiles": "O=C(CCN1C(=O)c2ccncc2C1=O)Nc1cc(F)ccc1F", "activity change, negative = growth inhibition": "-2.86%"}
{"smiles": "CC(C)C(=O)NCC(c1cccs1)S(=O)(=O)c1ccc(F)cc1", "note": "(stereo not given)", "activity change, negative = growth inhibition": "-12.7%"}
{"smiles": "CC(=O)N1CCN(C(=O)c2cccc(S(=O)(=O)Nc3ccc(C)cc3)c2)CC1", "activity change, negative = growth inhibition": "-5.91%"}
{"smiles": "Cc1cc2nc(C)n(CCCNC(=O)Nc3ccccc3)c2cc1C", "activity change, negative = growth inhibition": "-18.6%"}
{"smiles": "Cc1ccc(S(=O)(=O)N(C)C)cc1NC(=O)COC(=O)/C=C/c1cccs1", "activity change, negative = growth inhibition": "-18.7%"}
{"smiles": "CC(C(=O)NC1CCS(=O)(=O)C1)N1C(=O)/C(=C/c2ccc(Cl)cc2)SC1=S", "note": "(stereo not given)", "activity change, negative = growth inhibition": "-27.2%"}
{"smiles": "Cc1cn(C)c(CC(=O)NCc2ccc(Cl)cc2)c1C(=O)O", "activity change, negative = growth inhibition": "2.47%"}
{"smiles": "O=C(c1csnn1)N1CCC2(CC1)CN(c1ncccn1)C2", "activity change, negative = growth inhibition": "0.98%"}
{"smiles": "O=[N+]([O-])c1ccc(CN2CC(N3CCC(c4ccccc4)CC3)CS2(=O)=O)cc1", "note": "(stereo not given)", "Potency": "18.4 µM (active)"}
{"smiles": "C/C(=N\\NC(=O)CNc1cccc2ccccc12)c1ccc(Br)s1", "Potency": "11.6 µM (active)"}
{"smiles": "COc1cc(CNCCSc2nnnn2C)ccc1OCc1c(F)cccc1Cl", "activity change, negative = growth inhibition": "-28.8%"}
{"smiles": "Cc1ccc(-n2cnc3cc(C(=O)NCCC4=CCCCC4)ccc32)cc1Cl", "Potency": "18.4 µM (active)"}
{"smiles": "O=c1c(O)c(Br)ccc2c(Br)c(O)c(O)c(O)c12", "activity change, negative = growth inhibition": "-8.83% [at 9.04 µM]"}
